Screen size: about 11,000 compounds; about 310 (2.8%) were called active. This is one part of a sample in which actives are shown more often than they occur. No stated cut-off is given here; in the data, active means activity change below about -85%; inactive means the rest.

The test system of the assay is intestinal alkaline phosphatase [Mus musculus]. As to the kind of experiment: activators of mouse IAP, confirmation, biochemical, luminescence, single concentration (AID 434970). The settings on record: purified mouse IAP, CDP-Star luminescence, 30 min, at 10 µM; activation factor: measured here: IAP activation factor, stronger effect = higher value; activity change, negative = activation: stronger effect = lower value.
Turning to `COc1ccc(C2C(C(=O)N3CCCC3)c3cc(OC)c(OC)cc3C(=O)N2C)cc1` (stereo not drawn), the activation factor amounted to 0.989 and the activity change, negative = activation was 1.1% (inactive).
In the case of `COc1ccc(S(=O)(=O)Nc2cc(C(C)C)c(O)cc2C)cc1`, the activation factor is 0.996 and the activity change, negative = activation was 0.45% (inactive).
Regarding `CCCCCCNC(=O)N[C@@H](C(=O)NCCC[C@H]1CN2C(=NC[C@@H]2Cc2ccccc2)N1CCc1cccc(OC)c1)C(C)C`, the activation factor turned out to be 3.11 and the activity change, negative = activation was -211% (active).
On the same counts, the results for `FC(F)(F)c1cccc(NC(=S)NCc2ccccc2)c1` are 1.69 and -69.2% (inactive).
Consider `O=C(O)CC(c1cccc(Cl)c1)n1cccc1` (stereo not drawn), for which the activation factor turned out to be 0.964 and the activity change, negative = activation was 3.65% (inactive).
On the same counts, the results for `Cc1ccc(NC(=O)Nc2ccccc2F)cc1S(=O)(=O)N1CCOCC1` are 1.52 and -51.6% (inactive).
On the same counts, the results for `O=C(Cn1cnc2c(NCc3ccccc3)ncnc21)NCc1ccccc1` are 0.932 and 6.8% (inactive).
With `Cc1ccccc1NC(=S)NC(NC(=O)COc1ccccc1)C(Cl)(Cl)Cl` (stereo not drawn), the activation factor was determined as 1.73 and the activity change, negative = activation is -73% (inactive).
As for `COc1ccc2[nH]c3c(c2c1)CCN1C(=O)C(CC(=O)NCCCN(C)C)C[C@H](C(=O)N(C(C)C)C(C)C)[C@@]31C` (stereo partly drawn), the activation factor worked out at 1.14 and the activity change, negative = activation is -13.9% (inactive).
With `COc1cc2oc(=O)cc(-c3ccc(-c4ccc(F)c(Cl)c4)cc3)c2c(OC)c1OC`, the activation factor worked out at 0.913 and the activity change, negative = activation is 8.7% (inactive).
For the compound `COc1cc(OC)c2c(-c3cccc(-c4ccc(OC(F)(F)F)cc4)c3)cc(=O)oc2c1`, the activation factor came out at 0.834 and the activity change, negative = activation was 16.6% (inactive).
For `CC[C@]12c3[nH]c4cc(CCC(=O)N(C)C)ccc4c3CCN1C(=O)[C@@H](CC(=O)NC/C=C(\C)CCC=C(C)C)C[C@@H]2C(=O)N1CCN(C(=O)C2CC2)CC1`, the activation factor was determined as 1.09 and the activity change, negative = activation is -9.3% (inactive).
For `COc1ccc(C2CC(c3cccc(Cl)c3)=NN2c2ccc(S(N)(=O)=O)cc2)cc1` (stereo not drawn), the activation factor stood at 1.79 and the activity change, negative = activation is -78.7% (inactive).
The matching figures for `Cc1cc(C)c2nc(C(F)(F)F)nc(NCCCN3CCCC3=O)c2c1`: 0.947 and 5.35% (inactive).
On the same counts, the results for `COC(=O)c1cccc(NC(=O)Nc2ccc(Cl)c(Cl)c2)c1` are 1.89 and -88.6% (inactive).
As for `O=C(NC[C@@H]1CC[C@@H](Cc2ccc(-c3ccccc3)cc2)O1)Nc1ccc(Br)cc1`, the activation factor is 4.1 and the activity change, negative = activation is -310% (active).
Turning to `O=C(CC1Sc2ccccc2NC1=O)OCC(=O)N1CCc2ccccc21` (stereo not drawn), the activation factor was determined as 1.11 and the activity change, negative = activation was -10.6% (inactive).
Turning to `C[C@@H]1CN([C@@H](C)CO)C(=O)c2cc(NC(=O)Nc3ccccc3)ccc2O[C@H]1CN(C)C(=O)Nc1cccc2ccccc12`, the activation factor came out at 1.8 and the activity change, negative = activation is -79.6% (inactive).
In the case of `O=P(OC1CCS(=O)(=O)C1)(c1ccccc1)c1ccccc1` (stereo not drawn), the activation factor was 0.921 and the activity change, negative = activation is 7.85% (inactive).
As for `CC(CNC(=S)Nc1cc(F)cc(F)c1)CSc1ccc(Cl)cc1` (stereo not drawn), the activation factor is 1.3 and the activity change, negative = activation was -29.9% (inactive).
As to `O=C(Cc1ccccc1)NC(NC(=S)Nc1cc(Cl)ccc1Cl)C(Cl)(Cl)Cl` (stereo not drawn), the activation factor was 0.912 and the activity change, negative = activation was 8.8% (inactive).
In the case of `Cc1[nH]c2ccccc2c1C(=O)COC(=O)C1CC(=O)N(Cc2ccco2)C1` (stereo not drawn), the activation factor stood at 1.14 and the activity change, negative = activation is -13.6% (inactive).
Turning to `C#CCOCCOCCOCCNc1nc(N2CCN(C(=O)CCCCCCCCCCNC(=O)[C@@H](CCSC)n3cc(CCO)nn3)CC2)nc(N2CCN(C(=O)CCCCCCCCCCNC(=O)[C@H](CCSC)n3cc(CCO)nn3)CC2)n1`, the activation factor was found to be 1.78 and the activity change, negative = activation is -77.9% (inactive).
In the case of `COc1cccc(NC(=O)Nc2cccn(Cc3ccccc3)c2=O)c1`, the activation factor worked out at 1.01 and the activity change, negative = activation is -1.1% (inactive).
The matching figures for `COc1ccccc1NC(=O)c1cc(S(=O)(=O)N2CCOCC2)ccc1Cl`: 0.877 and 12.2% (inactive).
As for `O=C1CC(c2nc3ccccc3[nH]2)CN1c1ccccc1` (stereo not drawn), the activation factor was 0.951 and the activity change, negative = activation was 4.9% (inactive).
For `COc1ccccc1NC(=O)CCNS(=O)(=O)c1ccc2[nH]c(=O)oc2c1`, the activation factor stood at 0.265 and the activity change, negative = activation is 73.5% (inactive).
`OCCCN1c2ccccc2Nc2nnc(-c3ccccc3)cc21`: the activation factor is 3.08 and the activity change, negative = activation was -208% (active).
`O=C(NCc1ccc2c(c1)OCO2)c1cccnc1`: the activation factor worked out at 1.13 and the activity change, negative = activation was -13% (inactive).
The matching figures for `O=C(NC1CCN(Cc2ccc(Cl)cc2)CC1)c1cn(-c2ccccc2)nc1-c1cccnc1`: 1.6 and -60.3% (inactive).
With `CCCn1ncc(CN2CCC(C(=O)Nc3cccc(-c4cccc(F)c4)c3)CC2)c1C`, the activation factor came to 5.28 and the activity change, negative = activation was -428% (active).
Regarding `CC(CCc1ccccc1)NC(=O)c1ccncc1` (stereo not drawn), the activation factor was 0.938 and the activity change, negative = activation is 6.2% (inactive).
The matching figures for `O=C(Nc1cccc(-c2cccc(Cl)c2)c1)C1CCN(Cc2ccc(CO)o2)CC1`: 2.61 and -161% (active).
For `Cc1cc(Cl)ccc1NC(=S)NCCC(c1ccccc1)c1ccccc1`, the activation factor is 2.05 and the activity change, negative = activation is -105% (active).
As to `Cc1cccc(NC(=O)c2cn(-c3ccccc3)nc2-c2ccccc2)c1`, the activation factor stood at 1.64 and the activity change, negative = activation is -64% (inactive).
On the same counts, the results for `C=CCN1C2CCCC1CC(NC(=O)Nc1cccc(C(C)=O)c1)C2` (stereo not drawn) are 0.972 and 2.8% (inactive).
On the same counts, the results for `CCCc1cc(=O)[nH]c(SCC(=O)N(C)CC(=O)Nc2ccccc2CC)n1` are 0.825 and 17.6% (inactive).
Regarding `COc1cccc(CNC(=O)c2ccc(NC(=O)C3CCCO3)cc2)c1` (stereo not drawn), the activation factor is 0.932 and the activity change, negative = activation is 6.8% (inactive).
On the same counts, the results for `Cc1ccc(NC(=O)C2CC(=O)Nc3nc4ccccc4n32)c(C)c1` (stereo not drawn) are 2.57 and -157% (active).
Take `CSc1cccc(NC(=O)Nc2nc3c(C)cccc3s2)c1`: the activation factor stood at 1.45 and the activity change, negative = activation is -45% (inactive).
`COc1ccc(CNC(=O)Cn2cnc3c(NCc4ccccc4)ncnc32)cc1`: the activation factor is 1.01 and the activity change, negative = activation was -0.55% (inactive).
As to `CCSc1cc(C2C(C(=O)OC)=C(C)NC3=C2C(=O)CCC3)c(C)o1` (stereo not drawn), the activation factor came to 0.954 and the activity change, negative = activation is 4.65% (inactive).
`COCC(C)NCc1cccc(OC)c1OC` (stereo not drawn): the activation factor amounted to 1.14 and the activity change, negative = activation was -14.2% (inactive).
For the compound `O=C(CSc1nc2cccnc2n1Cc1ccccc1)N1CCCC1`, the activation factor worked out at 1.07 and the activity change, negative = activation was -7.2% (inactive).
